RAM inhibit – inhibitors of the yeast RAM network; hit rate 1.8% among 190,000; inhibition, % at 50 µM; S. cerevisiae dse1pr::URA3 reporter, 5-FOA growth OD615, 2 d; analog-sensitive cbk1-as2 kinase mutant strain; AID 868;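 active means inhibition above a set limit, 3 SD over mean compound inhibition, cut at about 8.4% in these data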;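 further: 0% = DMSO-only wells with no growth and 100% = 10 µM 1-NA-PP1 full growth; inhibition rescues growth on 5-FOA so higher OD means more RAM inhibition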
L major viab – reduces viability of Leishmania major promastigotes; resazurin fluorescence viability; inhibition, % at 10 µM; hit rate 9% among 200,000; in the data active means inhibition above about 50%;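 further: promastigotes grown with compound for 44 hours at 28 °C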
WT yeast gro inh – growth inhibition of WT yeast, mitochondrial fusion screen | hit rate 2.1% among 190,000 | AID 1362 | inhibition, % at 10 µM | mitochondrial fusion phenotypic screen, WT strain; in the data active means inhibition above about 58%; tested in S. cerevisiae
CHOP inhibitor – inhibitors of CHOP induction in ER stress response. CHO-K1 CHOP-promoter luciferase, tunicamycin-induced, 15-18 h. hit rate 3.8% among 220,000. AID 2732. inhibition, % at 10 µM;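 active means compounds that reduced the stress-induced luciferase reporter signal by more than about 70% of percent inhibition, limit read from the data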;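 further: 0% = tunicamycin plus vehicle and 100% = wells without tunicamycin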
Numbers without * were called inactive; x = not tested or not shown. Compounds with a hit are over-represented: about 13% of the library has one in this group of screens.

SMILES | RAM inhibit | L major viab | WT yeast gro inh | CHOP inhibitor
CCCC(=O)NC(=S)Nc1cc(-c2nc3ncccc3o2)ccc1C | x | x | x | 4.5
COc1ccc2c(c1)CC/C(=C\c1ccc(OC)c(Cn3nc(C)cc3C)c1)C2=O | 7.4 | 8.2 | 18.7 | 67.0
CCOC(=O)C(NC(=O)c1ccc(F)cc1)(Nc1sc2c(c1C(N)=O)CCC2)C(F)(F)F (configuration not stated) | -0.4 | 74.5* | -3.3 | 17.5
Cc1ccc(C)c(NC(=S)N(Cc2ccco2)C(C)c2cccs2)c1 (configuration not stated) | 5.8 | 63.2* | 69.1* | -1.8
Cc1ccc(NC(=S)N(CCCN2CCOCC2)Cc2cccs2)c(C)c1 | -0.1 | 69.2* | 0.4 | 0.3
c1ccc(N(c2ccccc2)c2nc(-n3ccnc3)nc(-n3ccnc3)n2)cc1 | 0.8 | 28.1 | 98.1* | 14.5
Cc1cc(Cl)c(OCCCSc2nc(C)cc(=O)[nH]2)c(Br)c1 | 5.6 | -8.2 | -1.9 | 85.5*
O=C(COC(=O)CCN1C(=O)/C(=C\C=C\c2ccccc2)SC1=S)Nc1cc(F)ccc1F | 5.2 | -1.0 | 10.0 | 77.3*
Cc1cccc(N2CCN(C(=O)C3CCN(S(=O)(=O)c4cccc5nsnc45)CC3)CC2C)c1 (configuration not stated) | 1.0 | 50.7* | 14.2 | 83.4*
Cn1c(=O)c2c(nc(CN3CCN(Cc4ccccc4)CC3)n2Cc2cccc(Cl)c2)n(C)c1=O | x | 19.6 | 8.1 | x
COc1ccc2nc(Nc3ccccc3)sc2c1 | -0.5 | 20.8 | 29.3 | 23.8
COc1cccc2cc(C(=O)OCC(=O)NCc3ccc4c(c3)OCO4)c(=O)oc12 | x | x | x | 14.1
O=C(CSc1nnnn1-c1ccccc1)Nc1ccc(Cl)cc1 | 0.0 | -1.0 | 11.0 | 88.3*
COc1ccccc1-c1cc(C(=O)N2CCN(c3ccc(F)cc3)CC2)no1 | 9.4* | -10.3 | 12.4 | -5.2
Cc1ccc(S(=O)(=O)n2nc(C)c(Br)c2C)c(C)c1C | 1.9 | -1.5 | -3.8 | 88.6*
Cc1ccc(NC(=S)N(CCN(C)C)Cc2cc3cc(C)ccc3[nH]c2=O)cc1 | 2.0 | 44.2 | 16.1 | -8.3
O=C(CSc1ncnc2ccccc12)NCC(=O)c1ccccc1 | 6.2 | 3.5 | -64.2 | 6.3
CCOCC(=O)Nc1cc(C(F)(F)F)ccc1Oc1cccc(Br)c1 | 0.5 | 8.9 | 66.2* | 7.8
C=COC(=O)CSc1nc(-c2cccs2)ccc1C#N | 8.2 | -5.2 | 4.6 | x
COCc1c(C(=O)NC2CCCCCC2)oc2ccccc12 | 1.4 | 0.8 | -12.9 | 20.2
Cc1cc(Cl)c(OCCCN2CCCCC2)c(Br)c1 | 1.2 | 97.4* | 7.7 | 2.9
O=C1CCCCC1C(Nc1ccc(Br)cc1)c1ccccc1 (configuration not stated) | 4.4 | 17.3 | 65.4* | 79.8*
COC(=O)c1c(CCl)noc1C(=O)NCC1CCCO1 (configuration not stated) | 0.7 | 100.5* | -10.3 | -33.6
O=C(c1cn(-c2ccccc2)nc1-c1cccs1)N1CCN(c2ccccn2)CC1 | 0.0 | 57.4* | 45.4 | 6.2
Cc1ccc(NCc2nnc(SCC(=O)O)n2Cc2ccccc2)cc1Cl | 2.6 | -7.8 | 3.8 | -10.0
SMILES | RAM inhibit | L major viab | WT yeast gro inh | CHOP inhibitor
O=C(CNC(=O)c1ccc(F)cc1)Nc1ccccc1C(F)(F)F | x | x | x | 28.5
Cc1ccc(S(=O)(=O)n2c3ccc(F)cc3c3nc(C)sc32)cc1 | 4.6 | 3.5 | 78.2* | 6.7
CCOc1ccc(-c2nnc(SCC(=O)Nc3cc(C)on3)o2)cc1 | 0.1 | -0.9 | -6.9 | 77.3*
Cc1[nH]ccc(=O)c1Oc1ncc(C(F)(F)F)cc1Cl | 0.6 | 15.7 | -1.3 | 10.7
Cc1ccccc1OCCN1CCC(Cc2ccccc2)CC1 | -0.6 | 82.3* | 37.3 | 9.1
O=C(/C=C/Nc1ccccc1Oc1ccccc1)c1ccco1 | 5.1 | 77.3* | 55.5 | 5.0
COC(=O)CCCCC1SCC(NC(=O)c2ccccc2)C1=O (configuration not stated) | 2.0 | -2.6 | 16.2 | 4.4
CCN(CC)CCN1C(=O)c2ccccc2NC1c1ccc(C)cc1 (configuration not stated) | -0.2 | 57.1* | -9.4 | 29.0
CCCCNC(=O)COC(=O)c1cc(C)oc1C | 0.6 | -0.4 | -10.7 | 4.9
CCCc1cc2c(=O)c(-c3ccc4c(c3)OCCO4)c(C)oc2cc1OS(C)(=O)=O | 0.0 | 99.2* | -6.7 | -0.1

From PubChem
